# The supplement of paper PMC5499739
# Whole data set: some 16,000 sequences, median “Z-score” near -0.37, cut for the highest 2% near 3.1. The entries come from a sample that favours the highest values as a whole.
# Tested on: RBM10 RRM1-ZnF-RRM2 (GST-tagged construct)
# Experiment: RNAcompete 7-mer binding Z-score; higher = stronger binding preference
# Method in brief: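 In 1 ml Hepes pH 7.8 buffer with KCl, NaCl, glycerol, DTT, BSA and glutathione Sepharose beads, GST-tagged RBM10 constructs (20 pmol) were incubated for 30 min at 4°C with 1.5 nmol of a designed pool of 241 399 RNAs up to 41 nt. Four 2-min washes at 4°C followed, and bound RNA was detected by microarray hybridisation. Heptamer motif enrichment was expressed as a one-sided Z-score across probes containing each motif.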
row,Sequence,RNAcompete 7-mer binding Z-score
1,GCAGGGU,3.35
2,CGUCACU,-0.515
3,GGCUAAA,0.661
4,GGGGAUA,3.16
5,CCUUUCC,-0.887
6,GUGGGCA,3.48
7,AUUCGAG,-0.114
8,CGGUGAG,1.64
9,GUGGCGG,3.22
10,CUCGUUC,-0.61
11,UGUAGAG,0.978
12,CUUUUGA,-0.755
13,AGAAGGG,4.09
14,GGAUAGG,4.1
15,CAAGGAG,2.31
16,UGGUACA,0.949
17,UUGGGAG,2.51
18,UAUGGGU,2.81
19,CCUAUAU,-0.799
20,GGGAGGC,3.2
21,GCACGCG,-0.0598
22,AUUCGGA,0.243
23,GUGGUGC,1.68
24,GUCCACU,-0.653
25,UUCCAGC,-0.715

row,Sequence,RNAcompete 7-mer binding Z-score
1,AUAGGGA,2.9
2,UAGGGAU,2.48
3,GGGGGAA,2.61
4,GAAUCUG,-0.632
5,UGUACUU,-0.715
6,UGGAACG,1.92
7,CGGGGGU,3.06
8,UAAGGUG,2.07
9,UCACAAU,-0.511
10,UAGGGAG,3.15
11,CUGGGCG,1.05
12,GACCGAU,-0.479
13,UAAGCCA,-0.712
14,CGGAAUG,1.33
15,AAGUGUC,-0.322
16,UGCCACU,-0.741
17,UUGAGGA,1.04
18,GUGGAAG,3.47
19,CGAGGCG,1.5
20,GGCAAGG,3.47
21,ACACAUG,-0.0962
22,UGCGGGA,1.7
23,GUAGGAC,1.86
24,GGGGGAG,2.6
25,CAUGAGG,1.35

row,Sequence,RNAcompete 7-mer binding Z-score
1,GUAGGGA,4.26
2,CAUCCCU,-0.69
3,GGUGGGA,3.75
4,CGAGGGU,3.55
5,UGUAGCC,-0.624
6,CACCAUC,-0.734
7,UCGGUGA,0.479
8,GUGGAAU,2.34
9,UAGGGAA,3.46
10,AUGGUGG,3.33
11,ACGGUGG,2.73
12,CAAGGGA,2.5
13,UCGAGUU,-0.482
14,AGUUCAA,-0.311
15,UGAGGGA,4.05
16,AGAAGGA,4.29
17,AUAGGGC,2.14
18,UGGCUAU,-0.00148
19,GGGCUGC,1.14
20,CUCUUCC,-0.879
21,GGGCGGU,2.58
22,AGGGGAU,3.41
23,GCGUGGA,2.22
24,GGCUUGU,-0.318
25,AGGAAUG,2.07

row,Sequence,RNAcompete 7-mer binding Z-score
1,GCUCUCA,-0.526
2,CGCGGGA,1.16
3,UACCUGC,-0.887
4,CGGGGUG,3.36
5,UGAGGGC,2.22
6,UAUAGGG,2.76
7,GGGUGCG,2.85
8,GAAGGGA,4.75
9,UGACGCA,-0.107
10,AAGUGGA,3.2
11,GCCACUU,-0.992
12,GUAGGUA,2.25
13,GAAAAAG,1.52
14,CGGGUGC,1.94
15,GGCGAGG,3.22
16,AUAAGUU,-0.249
17,UGAGAGG,1.8
18,CGUAAUC,-0.511
19,CUGUCCU,-0.817
20,UGGGCGC,0.989
21,CGGAGGG,2.92
22,GAAGGAA,4.54
23,CGUAGGG,2.3
24,GAGGAUG,2.57
25,AGAACAU,-0.398

row,Sequence,RNAcompete 7-mer binding Z-score
1,GGGUUGA,3.53
2,AUGGGGC,2.6
3,GGGGAGG,3.33
4,AGCGGGA,3.24
5,ACGUGGG,2.48
6,GCGGGUU,2.54
7,AGCAACG,0.359
8,GACCCCC,-0.551
9,AGAGUGG,2.77
10,AAAGCCU,-0.734
11,AGGGUUG,3.34
12,GGUGAGA,2.68
13,ACGGUAC,0.472
14,GCGGGUA,2.5
15,GGAGUGG,4.61
16,ACUAGGC,-0.235
17,GGUAUGG,4.03
18,AAUAUGG,1.27
19,GGCCGUA,0.0786
20,GUUCUCU,-0.788
21,CGGAGCG,1.45
22,GGGCGGG,3.52
23,UGGUGGA,2.74
24,UUCCACA,-0.508
25,CCCAAUA,-0.759

row,Sequence,RNAcompete 7-mer binding Z-score
1,AUAGGCG,1.16
2,AGCAUUU,-0.726
3,CGUGGGA,2.39
4,UCAUUCU,-0.752
5,UCUGUUA,-0.795
6,AAGGUGC,2.55
7,ACUGCUA,-0.653
8,GCAAGGU,2.17
9,ACAUCCU,-0.839
10,AAGAAGG,3.81
11,UGUUUUU,-0.46
12,ACGGGGG,3.19
13,AGGGGGU,3.03
14,AGAGCGA,0.581
15,UGGAAGG,3.68
16,CCCUCUU,-0.89
17,AAUUGGG,2.6
18,ACGACGA,-0.384
19,UAAGCAU,-0.555
20,AAGGGGC,3.1
21,UGGAGGA,2.95
22,ACUAUAU,-0.544
23,GGAGGAA,3.08
24,GGAUAGC,2.07
25,GGACAGU,1.01

row,Sequence,RNAcompete 7-mer binding Z-score
1,CGAGGCU,0.217
2,GGGGGUU,3.29
3,AUGGGGG,3.84
4,GUUAGGC,1.25
5,CUUUCCG,-0.777
6,UAACUAC,-0.551
7,GUGGGUC,2.4
8,UUUGACG,-0.551
9,GGAUUGU,0.822
10,GAUGAAC,0.385
11,AUGAGGU,1.83
12,CGUGGGG,3.57
13,GGGUGGG,4.11
14,UGAAGAU,-0.00877
15,CGUGGAA,1.29
16,UGGGGAC,2.28
17,UGGAUAA,1.07
18,UGGUAGC,1.01
19,UCGUAAG,-0.326
20,CAGGUGA,1.54
21,GGUGGAU,2.46
22,GAAGGUC,1.25
23,CAGUACA,-0.0816
24,AAGAGGG,3.05
25,UUAGGCC,-0.471

row,Sequence,RNAcompete 7-mer binding Z-score
1,GUAAAGU,0.396
2,UGACACA,-0.315
3,GAGGGGG,2.83
4,GAUUCCA,-0.519
5,AAGGUGG,4.32
6,AGGUAAA,2.1
7,GGCUUCA,-0.428
8,CCAGCUA,-0.719
9,CCAUUUU,-1.08
10,GCAGCGG,2.14
11,GGGAGCC,0.891
12,AGUGGGA,4.3
13,AGGGUCU,0.559
14,CGUUCUC,-0.763
15,GACGGCG,0.836
16,CUGGGGC,0.956
17,UACUCGC,-0.548
18,GAGGAAG,3.52
19,ACAGGGA,3.47
20,AGUGGAC,1.44
21,AUAGGAG,2.27
22,UCAGGGA,2.05
23,AAUGGAG,3.01
24,AGACAGG,1.72
25,AGGCAGG,1.77

row,Sequence,RNAcompete 7-mer binding Z-score
1,CGAGGUA,1.8
2,UAAUACA,-0.391
3,GGCCGGU,0.279
4,AGAAUGA,0.275
5,CGGGUAA,1.81
6,AGGUAGC,0.862
7,GGACAGG,3.23
8,UGGGAGA,2.56
9,CGAAAGG,1.98
10,GCUCGAC,-0.53
11,AAGAUUU,-0.588
12,GUUAGGG,3.65
13,AUUGGGA,2.99
14,AUAGAGG,1.79
15,UAGGGUU,3.14
16,CGGAGGC,1.24
17,GGGAUAA,3.36
18,AGCUUCG,-0.795
19,GAGGGGA,3.29
20,AUAAUGG,1.84
21,UGGGGAU,3.05
22,GCGAGGG,3.86
23,AUUGGGG,3.16
24,AGGGGAA,3.56
25,AAGGGAG,4.04

row,Sequence,RNAcompete 7-mer binding Z-score
1,GGGCGAG,3.88
2,GAAUGGG,4.77
3,AGCAGAA,0.701
4,GGUAGGC,2.65
5,CUGGGUA,1.78
6,GCUGCGG,1.05
7,UAUGAGG,1.54
8,UACACCC,-0.77
9,UUAGGGA,2.36
10,AGGAUGG,3.4
11,CUCGAAA,-0.493
12,CCAGGGU,1.18
13,GGCAACU,0.0532
14,AGGGAUC,1.32
15,UGGGGGC,3.18
16,AUGGGCG,3
17,UACCCCG,-0.551
18,CGGUUAG,0.691
